Assay results reported in ChEMBL document CHEMBL4513216, “Probing the Open Global Health Chemical Diversity Library for Multistage-Active Starting Points for Next-Generation Antimalarials” (ACS Infect Dis, 2020).
Among all 68,000 compounds or so, about 2,700 (4%) showed an effect of 50% or more. Many of the other results were omitted from the sample, so strong results are more common in it than they were.

system: Plasmodium berghei; assay: Screen against P. berghei liver stage (PbLuc), transformed with Luciferase, at 2uM; type: functional, HepG2; settings: tested at 2 uM

| Structure (SMILES) | INHIBITION |
| --- | --- |
| CCn1c(N)nc2cc(C(=O)N3CCCOCC3)cnc21 | 40.47% |
| CC(C)(C)NC(=O)C1(Cc2ccccc2-c2ccncc2)CCOCC1 | 16.55% |
| Cc1ocnc1C(=O)N1CCCC1c1ccc(C(=O)N2CCSCC2)s1 (stereo unspecified) | 9.31% |
| O=C(Nc1ccc(F)cc1)C(c1ccccc1)N1CCOCC1 (stereo unspecified) | 71.1% |
| CC(C)c1nc(CN(C)C(=O)c2ccc(CN3CCCCC3)cc2)cs1 | 0.31% |
| O=C(NCC1CC1)C1CN(Cc2cccs2)Cc2ccnn2C1 (stereo unspecified) | 23.53% |
| FC(F)(F)c1ccc2[nH]c([C@H]3CCNC3)nc2c1 | 62.8% |
| CC(C)C(C)N(C(=O)c1cc2c([nH]c1=O)CCCC2=O)C1CC1 (stereo unspecified) | 72.49% |
| CN(Cc1cc(F)ccc1F)CC(C)(CO)CO | 50.59% |
| CCCS(=O)(=O)N1CCC2(CCC(=O)N(Cc3ccccc3)C2)CC1 | 57.91% |
| NC1(C(=O)N2CCC(c3cc(-c4ccccc4Cl)n[nH]3)CC2)CCC1 | 54.07% |
| O=C(c1cccnc1O)N(CCO)Cc1cc(Br)ccc1F | 52.89% |
| O=C(C1CCCO1)N1CCC(n2cc(-c3ccsc3)nn2)CC1 (stereo unspecified) | 7.67% |
| COc1cc(C)ccc1S(=O)(=O)N1CC[C@](C)(O)[C@H](C)C1 | -11.41% |
| Cc1nn(C2CCS(=O)(=O)C2)c(O)c1Cc1ccccc1Cl (stereo unspecified) | -0.89% |
| CC(Cn1cccn1)NCc1csc(Cc2ccccc2)n1 (stereo unspecified) | -44.51% |
| Cc1ncsc1CCN(C)Cc1ccc(Br)o1 | 34.18% |
| Cc1ccc(S(=O)(=O)N2CCC(S(=O)(=O)c3nncn3C)CC2)cc1C | -19.3% |
| Cc1ccc([C@@H]2CN(S(=O)(=O)N(C)C)C[C@H]2N(C)C)cc1 | 28.49% |
| Cc1ccc(O)c(CNCC2CCCN2c2cccnn2)n1 (stereo unspecified) | 24.88% |
| c1ccc2oc(CCCN3CCOC(Cn4cncn4)C3)nc2c1 (stereo unspecified) | 53.11% |
| O=C(c1ccnn1COc1ccc(Cl)cc1)N1CCOCC1 | 8.56% |

| Structure (SMILES) | INHIBITION |
| --- | --- |
| COc1ccc(C(C)NCCc2ccc(NC(C)=O)cc2)c(OC)c1 (stereo unspecified) | 26.99% |
| O=C(O)c1ccccc1-n1cnc(CN2CCc3ccccc32)c1 | -26.26% |
| CC(C)NC(=O)C1CN(C(=O)Nc2ccccc2)CC12CCOCC2 (stereo unspecified) | 47.1% |
| O=C(NCC1CCC2(CCNCC2)O1)C1CC1 (stereo unspecified) | 24.36% |
| CCc1cc(CN(C)C(=O)c2cnc3c(c2)nc(N)n3CC)on1 | 6.85% |
| CCN(CC1CCCO1)C(=O)Nc1ccc(F)cc1OC (stereo unspecified) | 22.1% |
| CS(=O)(=O)NCCCN1CCCC1c1cccc(Br)c1 (stereo unspecified) | -8.52% |
| CCC1CN(CC(=O)NCCC#N)CCO1 (stereo unspecified) | 21.72% |
| CCCN(CC1CC1)S(=O)(=O)c1ccc(NC(C)=O)cc1 | -13.12% |
| CC(C)(C)c1ccc(-n2ncc3c2CCCC3N)cc1 (stereo unspecified) | 46.95% |
| CCOC(=O)N1CCN(C(=O)C2Cc3ccccc3CN2C)CC1 (stereo unspecified) | -55.24% |
| CC(=O)N1CCN(C(C)c2nnc(CC(C)C)o2)CC1 (stereo unspecified) | 2.02% |
| COc1ccc(CNC(=O)N2CCC(Cc3cnn(C)c3)C2)cc1C (stereo unspecified) | 20.28% |
| Cc1cc(-c2cnc(N3CCC(C(N)=O)CC3)nc2C(C)C)on1 | -12.93% |
| CCc1nnsc1C(=O)NC1CCN(c2ccccn2)CC1 | 11.97% |
| CC(C)c1noc(C[S+]([O-])CC(=O)Nc2cc(F)ccc2F)n1 (stereo unspecified) | 12.35% |
| Cc1cccc(CN2C[C@@H]3CN(C(=O)c4ccsc4)C[C@@H]3C2=O)n1 | -23.78% |
| Cc1nc(C)n(C2CCCN(C(=O)COc3ccccc3)C2)n1 (stereo unspecified) | -2.9% |
| CN1CCc2[nH]cnc2C12CCN(C(=O)c1noc3c1CCCC3)CC2 | -15.03% |
| Cc1nc(CN(C)C2CCN(Cc3nnc(C4CC4)o3)C2)no1 (stereo unspecified) | 49.01% |
| COc1ccc(C)cc1CN1CCN(Cc2nccn2C)CC1 | 50.61% |
| CC(=O)N1CCC2(CC1)CN(C(=O)c1ccc3c(c1)OCO3)C2 | 37.54% |

| Structure (SMILES) | INHIBITION |
| --- | --- |
| CC(c1ccco1)N(C(=O)c1cc2c([nH]c1=O)CCCC2=O)C1CC1 (stereo unspecified) | -8.3% |
| COc1cc(C(=O)NS(=O)(=O)c2cccc(C#N)c2)cc(OC)c1Br | 41.76% |
| O=C(CCCc1ccccn1)N1CCCC1c1noc(C2CC2)n1 (stereo unspecified) | 30.91% |
| COCc1nc(C(=O)N2CCCC(n3cccn3)C2)cs1 (stereo unspecified) | 21.89% |
| COc1cccc(CC(=O)N2CC[C@@H]3[C@H](CC2)N(C)CCS3(=O)=O)c1 | 4.38% |
| CS(=O)(=O)NCC(=O)N[C@H]1CN(CC2CC2)C[C@@H]1c1ccccc1 | 48.93% |
| COCc1ccccc1C(=O)N1CCCC(n2nc(C)cc2C)C1 (stereo unspecified) | 21.91% |
| CN1[C@@H](C(=O)NCC2CC2)C[C@@H]2CN(Cc3ccoc3)C[C@@H]21 | 40.83% |
| Cc1nn(CC(C)C)c(N(C)C)c1CNCc1ccnn1C | 9.97% |
| CC(=O)N1CCN(CC(C)(O)c2cccc(C(F)(F)F)c2)CC1 (stereo unspecified) | 1.63% |
| CCOc1ncnc2c1CCN(S(=O)(=O)CC)CC2 | 8.41% |
| Cc1cc(C)cc(OCC(=O)NC2CCN(S(C)(=O)=O)CC2)c1 | -50.23% |
| COc1ccc2[nH]c(=O)c(CN(C)CCN3CCCC3)cc2c1 | 56.16% |
| Cc1cc(Cn2cc(C(C)Cc3ccc4c(c3)OCO4)nn2)n[nH]1 (stereo unspecified) | 49.88% |
| CCn1cnnc1CNC(=O)N1CCOC(c2ccccc2Cl)C1 (stereo unspecified) | 42.19% |
| Cc1ccc(CN2C[C@@H](N(C)C)[C@H]3OCCC[C@H]32)o1 | 39.57% |
| CC(=O)N(C)c1nc(CN2CCCC2Cn2nc(C)cc2C)cs1 (stereo unspecified) | -43.47% |
| Cc1ccc(OCC(C)NS(C)(=O)=O)cc1C (stereo unspecified) | 52.85% |
| Cc1nc2n(n1)CC(NCc1cnn(-c3ccccc3)n1)CC2 (stereo unspecified) | 24.88% |
| CC(C)c1cnc(CN2C(=O)CC3(CCSC3)C2=O)o1 (stereo unspecified) | -21.1% |
| Cc1ccc(Oc2cc(F)ccc2O[C@@H]2CCC[C@@H](N)[C@H]2O)cc1 | 6.13% |
| C=C/C=c1\c(=C/C)oc2c(NCc3ccccc3)nc(C)nc12 | 51.36% |
